Assay results from PubChem BioAssay (NCATS).
Inconclusive results are not listed. Entries that show only a call come without a potency. Active and inactive are the calls of the source. The call rests on the fitted dose curve; in most records, active means well fitted inhibition curve with a large enough effect; inconclusive means small, poorly fitted or top-dose-only effect; inactive means flat fitted curve, though single readings scatter.

Test: P-glycoprotein substrates identified in KB-8-5-11 adenocarcinoma cell line, qHTS therapeutic library screen (AID 1346987); further: nearly all actives have a fitted effect of over 65% in size
Conditions: KB-8-5-11 (P-gp overexpressing) viability, CellTiter-Glo, 72 h; series mostly up to 44.5 µM
Method in brief: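 Luminescence from CellTiter-Glo, read 5 min after addition, quantified survival of KB-8-5-11 (P-gp-overexpressing) cells exposed to compounds for 72 h. AC50 was derived from concentration-response curves.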
Potency means the concentration at half of the fitted maximal effect.

SMILES	Potency
COc1cc(C(=O)NC(=S)Nc2cccc(NC(=O)c3ccccc3)c2)cc(OC)c1OC	inactive
CC(=O)OC1CCC2(C)C(CCC3(C)C2CC=C2C4C(C)C(C)CCC4(C)CCC23C)C1(C)C(=O)O (stereo unspecified)	inactive
O=C(Nc1ccccc1Cl)c1cnc2ccc(C3CCNCC3)cn12	inactive
COc1ccc([C@H]2Cc3cccc(O)c3C(=O)O2)cc1OC	inactive
CCCCNc1ncc2c(-c3ccc(S(=O)(=O)N4CCOCC4)cc3)nn(C3CCC(O)CC3)c2n1 (stereo unspecified)	7.31 µM (active)
CNS(=O)(=O)c1ccccc1Nc1nc(Nc2ccc(N3CCN(C)CC3)cc2OC)ncc1Br	2.06 µM (active)
